ChEMBL document CHEMBL4513146, “CO-ADD screening of Karazin Kharkiv National University (Ukraine) compounds”
Potency and affinity values are given separately.

How the values were obtained:
Staphylococcus aureus = conditions: Concentration 32 ug.mL-1;; ASSAY_TEST Inhibition of Bacterial Growth; detection method Absorption (OD600); MEDIA CAMHB; plate type 384well; NBS; CORNING #3640; time 18 hr
Escherichia coli = conditions: Concentration 32 ug.mL-1;; ASSAY_TEST Inhibition of Bacterial Growth; detection method Absorption (OD600); MEDIA CAMHB; plate type 384well; NBS; CORNING #3640; time 18 hr

Compound: Cc1ccc(NC(=O)Cn2nc3ccc(SC(C)C)nn3c2=O)c(Cl)c1
- Inhibition (Staphylococcus aureus): -9.9%
- Inhibition (Escherichia coli): 1.89%

Compound: COC(=O)c1ccc(NC(=O)Cn2nc3c(Oc4ccccc4)nccn3c2=O)cc1
- Inhibition (Staphylococcus aureus): 1.06%
- Inhibition (Escherichia coli): -10.41%

Compound: CCCCN(CC)c1ccc2nnc(CCc3nc(-c4ccc5c(c4)OCO5)no3)n2n1
- Inhibition (Staphylococcus aureus): -15.7%
- Inhibition (Escherichia coli): 1.35%

Compound: COc1cccc(-n2ccn3c(SCC(=O)NCc4ccc(Cl)cc4)nnc3c2=O)c1
- Inhibition (Staphylococcus aureus): 10.06%
- Inhibition (Escherichia coli): -3.71%

Compound: CCCNC(=O)CSc1nnc2c(=O)n(-c3ccc(F)cc3)ccn12
- Inhibition (Staphylococcus aureus): -5.35%
- Inhibition (Escherichia coli): -1%

Compound: O=C(CSc1nnc2c3cc(-c4ccccc4)nn3ccn12)NCc1ccc(Cl)cc1
- Inhibition (Staphylococcus aureus): 6.91%
- Inhibition (Escherichia coli): -1.12%

Compound: COc1cc(NC(=O)Cn2nc3ccc(-c4ccc(C)c(C)c4)nn3c2=O)cc(OC)c1
- Inhibition (Staphylococcus aureus): 8.96%
- Inhibition (Escherichia coli): -5.07%

Compound: CCc1ccc(NC(=O)Cn2nc3c(Sc4ccccc4)nccn3c2=O)cc1
- Inhibition (Staphylococcus aureus): 6.66%
- Inhibition (Escherichia coli): -4.33%

Compound: CC(C)c1nnc2c(SCC(=O)Nc3ccccc3F)nc3ccccc3n12
- Inhibition (Staphylococcus aureus): 10.78%
- Inhibition (Escherichia coli): -2.22%

Compound: CC1CCN(C(=O)Cn2nc3n(Cc4ccco4)c(=O)c4sccc4n3c2=O)CC1
- Inhibition (Staphylococcus aureus): 1.87%
- Inhibition (Escherichia coli): -2.27%

Compound: CSc1cccc(NC(=O)Cn2nc3ccc(-c4ccc(C)c(C)c4)nn3c2=O)c1
- Inhibition (Staphylococcus aureus): -11.35%
- Inhibition (Escherichia coli): -14.99%

Compound: CCCCOc1ccc(-c2cc3c4nnc(SCC(=O)Nc5ccc(C)c(F)c5)n4ccn3n2)cc1
- Inhibition (Staphylococcus aureus): 5.13%
- Inhibition (Escherichia coli): -2.67%

Compound: CCc1ccc(N(Cc2ccc(F)cc2)S(=O)(=O)c2cccn3c(CC)nnc23)cc1
- Inhibition (Staphylococcus aureus): 19.9%
- Inhibition (Escherichia coli): -4.69%

Compound: COc1ccc(NC(=O)Cn2nc3c(Sc4cccc(F)c4)nccn3c2=O)cc1Cl
- Inhibition (Staphylococcus aureus): 6.9%
- Inhibition (Escherichia coli): -7.48%

Compound: COc1ccc(NC(=O)Cn2nc3ccc(-c4ccc(Cl)cc4)nn3c2=O)cc1OC
- Inhibition (Staphylococcus aureus): -0.18%
- Inhibition (Escherichia coli): -4.63%

Compound: O=C(Cn1nc2ccc(Sc3cccc(F)c3)nn2c1=O)Nc1ccc(Cl)cc1
- Inhibition (Staphylococcus aureus): 7.1%
- Inhibition (Escherichia coli): -8.49%

Compound: CC(C)NC(=O)CCn1c(=O)c2ccccc2n2c(=O)n(CC#N)nc12
- Inhibition (Staphylococcus aureus): -1.98%
- Inhibition (Escherichia coli): 0.48%

Compound: COc1ccc2[nH]cc(C(=O)CSc3nnc4c(=O)n(-c5ccc(C)c(C)c5)ccn34)c2c1
- Inhibition (Staphylococcus aureus): 17.24%
- Inhibition (Escherichia coli): -2.44%

Compound: O=c1n(Cc2ccc3c(c2)OCO3)nc2ccc(-c3ccccc3)nn12
- Inhibition (Staphylococcus aureus): 12.41%
- Inhibition (Escherichia coli): -0.49%

Compound: O=C(CSc1nnc2c3cc(-c4ccc(F)cc4)nn3ccn12)Nc1ccccc1C(F)(F)F
- Inhibition (Staphylococcus aureus): -6.75%
- Inhibition (Escherichia coli): -13.58%

Compound: CCc1ccc(N(Cc2ccccc2)S(=O)(=O)c2cccn3c(CC)nnc23)cc1
- Inhibition (Staphylococcus aureus): 13.69%
- Inhibition (Escherichia coli): -0.95%

Compound: Cc1ccc(NC(=O)Cn2nc3c4cc(-c5ccc(C)c(C)c5)nn4ccn3c2=O)c(C)c1
- Inhibition (Staphylococcus aureus): -8.87%
- Inhibition (Escherichia coli): -22.36%

Compound: COc1ccc(CNC(=O)CCc2nnc3ccc(-c4ccccc4)nn23)cc1OC
- Inhibition (Staphylococcus aureus): 1.5%
- Inhibition (Escherichia coli): -2.82%

Compound: CCc1ccc(N(Cc2cc(F)cc(F)c2)S(=O)(=O)c2cccn3c(C)nnc23)cc1
- Inhibition (Staphylococcus aureus): -13.36%
- Inhibition (Escherichia coli): -0.39%

Compound: Cc1ccccc1Oc1nc2ccccc2n2c(=O)n(CC(=O)Nc3cccc(C(F)(F)F)c3)nc12
- Inhibition (Staphylococcus aureus): 7.78%
- Inhibition (Escherichia coli): 2.27%

Compound: Cc1cc2nn(CC(=O)Nc3cccc(F)c3)c(=O)n2c(Nc2ccc(F)c(C)c2)n1
- Inhibition (Staphylococcus aureus): -1.56%
- Inhibition (Escherichia coli): -7.72%

Compound: COc1ccc(Cn2nc3ccc(-c4ccccc4)nn3c2=O)cc1F
- Inhibition (Staphylococcus aureus): 20.86%
- Inhibition (Escherichia coli): 2.33%

Compound: Cc1ccc(-n2ccn3c(=O)n(Cc4ccccc4)nc3c2=O)cc1C
- Inhibition (Staphylococcus aureus): 5.93%
- Inhibition (Escherichia coli): -8.73%

Compound: CCCc1nnc2c(=O)n(CC(=O)Nc3cccc(C#N)c3)c3ccccc3n12
- Inhibition (Staphylococcus aureus): 1.38%
- Inhibition (Escherichia coli): -7.78%

Compound: Cc1cc(C)cc(N(Cc2ccc(F)cc2)S(=O)(=O)c2cccn3cnnc23)c1
- Inhibition (Staphylococcus aureus): -4.06%
- Inhibition (Escherichia coli): -5.96%

Compound: Cc1cccc(NC(=O)CSc2nnc3c(=O)n(-c4ccccc4)ccn23)c1
- Inhibition (Staphylococcus aureus): 7.18%
- Inhibition (Escherichia coli): -6.81%

Compound: COc1ccc(NC(=O)Cn2c(=O)c3nnc(C(C)C)n3c3ccccc32)cc1Cl
- Inhibition (Staphylococcus aureus): 10.36%
- Inhibition (Escherichia coli): 0.69%

Compound: CCc1nnc2c(S(=O)(=O)N(Cc3ccccc3Cl)c3ccccc3)cccn12
- Inhibition (Staphylococcus aureus): 0.81%
- Inhibition (Escherichia coli): -6.41%

Compound: O=c1n(Cc2cccc(C(F)(F)F)c2)nc2c(S(=O)(=O)N3CCCCC3)cccn12
- Inhibition (Staphylococcus aureus): 4.93%
- Inhibition (Escherichia coli): -3.78%

Compound: COc1ccc(N(Cc2cccc(C)c2)S(=O)(=O)c2ccc3nncn3c2)cc1
- Inhibition (Staphylococcus aureus): -29.14%
- Inhibition (Escherichia coli): -12.64%

Compound: O=C(Cn1nc2c(Sc3ccccc3)nccn2c1=O)Nc1cccc(Cl)c1F
- Inhibition (Staphylococcus aureus): 9.57%
- Inhibition (Escherichia coli): -0.62%

Compound: CCOc1ccc(C(=O)CSc2nnc3c(=O)n(-c4ccc(F)cc4)ccn23)cc1
- Inhibition (Staphylococcus aureus): 23.03%
- Inhibition (Escherichia coli): 1.42%

Compound: Cc1nnc2ccc(S(=O)(=O)N(Cc3ccc(F)cc3)c3ccc(Cl)cc3)cn12
- Inhibition (Staphylococcus aureus): 3.43%
- Inhibition (Escherichia coli): -7.02%

Compound: CCOc1ccc(-n2ccn3c(SCC(=O)Nc4ccc(C)cc4Cl)nnc3c2=O)cc1
- Inhibition (Staphylococcus aureus): 8.62%
- Inhibition (Escherichia coli): -1.13%

Compound: CCCCN(CC)c1ccc2nnc(CCc3nc(-c4ccc(Br)cc4)no3)n2n1
- Inhibition (Staphylococcus aureus): 6.29%
- Inhibition (Escherichia coli): -0.23%

Compound: Cc1cccc(Oc2nccn3c(=O)n(CC(=O)NCCCc4ccccc4)nc23)c1C
- Inhibition (Staphylococcus aureus): 9.48%
- Inhibition (Escherichia coli): -1.44%

Compound: COc1ccc(CNC(=O)Cn2nc3c(SCc4ccc(Cl)cc4)nccn3c2=O)cc1
- Inhibition (Staphylococcus aureus): -6.61%
- Inhibition (Escherichia coli): -12.31%

Compound: Cc1ccc(-c2ccc3nn(CC(=O)N4CCN(c5ccccc5)CC4)c(=O)n3n2)cc1C
- Inhibition (Staphylococcus aureus): 8.01%
- Inhibition (Escherichia coli): 2.66%

Compound: Cc1cc(C)c(NC(=O)CSc2nc3ccccc3n3c(C)nnc23)c(C)c1
- Inhibition (Staphylococcus aureus): 9.68%
- Inhibition (Escherichia coli): -6.86%

Compound: O=C(Cn1nc2n(Cc3ccccc3)c(=O)c3ccccc3n2c1=O)Nc1ccc2c(c1)OCO2
- Inhibition (Staphylococcus aureus): -3.15%
- Inhibition (Escherichia coli): 1.74%

Compound: CCC(Sc1nnc2c(=O)n(-c3cccc(OC)c3)ccn12)C(=O)Nc1cc(F)ccc1F (configuration not stated)
- Inhibition (Staphylococcus aureus): 3.22%
- Inhibition (Escherichia coli): -7.17%

Compound: COc1cccc(-c2noc(Cn3nc4ccc(-c5ccccc5)nn4c3=O)n2)c1OC
- Inhibition (Staphylococcus aureus): 13.66%
- Inhibition (Escherichia coli): -2.67%

Compound: COc1ccc(-c2cc3c4nn(CC(=O)Nc5ccc(C)c(C)c5)c(=O)n4ccn3n2)cc1
- Inhibition (Staphylococcus aureus): 9.35%
- Inhibition (Escherichia coli): 6.79%

Compound: COc1cccc(Cn2nc3n(CCC(=O)NC4CCCCC4)c(=O)c4ccccc4n3c2=O)c1
- Inhibition (Staphylococcus aureus): 6.84%
- Inhibition (Escherichia coli): -3.05%

Compound: COc1ccc(-c2cc3c4nnc(CCC(=O)NCc5ccc6c(c5)OCO6)n4ccn3n2)cc1
- Inhibition (Staphylococcus aureus): -1.19%
- Inhibition (Escherichia coli): 5.34%

Compound: N#CCn1nc2n(Cc3ccccc3)c(=O)c3ccc(C(=O)NC4CCCCC4)cc3n2c1=O
- Inhibition (Staphylococcus aureus): -2.91%
- Inhibition (Escherichia coli): -12.22%

Compound: O=C(Cn1nc2c3sc(N4CCCC4)nc3ncn2c1=O)Nc1ccc(F)c(Cl)c1
- Inhibition (Staphylococcus aureus): 15.3%
- Inhibition (Escherichia coli): 1.03%

Compound: Cc1ccc2c(c1)N(C(=O)Cn1nc3ccc(S(=O)(=O)C(C)(C)C)nn3c1=O)CCO2
- Inhibition (Staphylococcus aureus): 10.43%
- Inhibition (Escherichia coli): 3.75%

Compound: O=C(Cn1nc2c(N3CCOCC3)nc3ccccc3n2c1=O)Nc1ccccc1Br
- Inhibition (Staphylococcus aureus): 3.23%
- Inhibition (Escherichia coli): -2.52%

Compound: Cc1cc(C)c(NC(=O)Cn2nc3c(N4CCN(c5ccccc5)CC4)nccn3c2=O)c(C)c1
- Inhibition (Staphylococcus aureus): 13.62%
- Inhibition (Escherichia coli): -0.55%

Compound: COC(=O)c1cccc(NC(=O)Cn2nc3c(N4CCCCCC4)nccn3c2=O)c1
- Inhibition (Staphylococcus aureus): -4.81%
- Inhibition (Escherichia coli): -10.52%

Compound: Cc1ccc(N(Cc2ccccc2F)S(=O)(=O)c2ccc3nncn3c2)cc1
- Inhibition (Staphylococcus aureus): -11.4%
- Inhibition (Escherichia coli): -11.46%

Compound: COc1ccc(NC(=O)Cn2nc3c(Oc4ccccc4)nccn3c2=O)cc1
- Inhibition (Staphylococcus aureus): 9.87%
- Inhibition (Escherichia coli): -1.88%

Compound: COC(=O)c1ccc(CN(c2ccc(Cl)cc2)S(=O)(=O)c2ccc3nncn3c2)o1
- Inhibition (Staphylococcus aureus): 10.93%
- Inhibition (Escherichia coli): -7.28%

Compound: O=C(Cn1nc2c(SC3CCCCC3)nccn2c1=O)Nc1cccc(Br)c1
- Inhibition (Staphylococcus aureus): -4.73%
- Inhibition (Escherichia coli): -7.3%

Compound: COc1ccc(NC(=O)Cn2nc3ccc(-c4ccccc4)nn3c2=O)cc1
- Inhibition (Staphylococcus aureus): 6.57%
- Inhibition (Escherichia coli): -0.4%

Compound: Cc1ccc(Sc2nccn3c(=O)n(CC(=O)Nc4ccccc4C)nc23)c(C)c1
- Inhibition (Staphylococcus aureus): -3.06%
- Inhibition (Escherichia coli): -8.99%

Compound: Cc1cccc(N(Cc2ccc(F)cc2)S(=O)(=O)c2cccn3c(C)nnc23)c1
- Inhibition (Staphylococcus aureus): 15.38%
- Inhibition (Escherichia coli): -0.37%

Compound: Cc1ccc(-c2cc3c4nn(CC(=O)Nc5ccc(Cl)cc5)c(=O)n4ccn3n2)cc1C
- Inhibition (Staphylococcus aureus): -15.51%
- Inhibition (Escherichia coli): -16.09%

Compound: CC(C)CCn1c(=O)c2sccc2n2c(=O)n(CC(N)=O)nc12
- Inhibition (Staphylococcus aureus): 1.13%
- Inhibition (Escherichia coli): -3.19%

Compound: COc1cc(NC(=O)C(C)Sc2nnc3c(=O)n(-c4ccc(F)cc4)ccn23)cc(OC)c1 (configuration not stated)
- Inhibition (Staphylococcus aureus): 6.77%
- Inhibition (Escherichia coli): -6.93%

Compound: O=C(CSc1nnc2c(=O)n(-c3ccc(F)cc3)ccn12)N1CCN(c2ccc(F)cc2)CC1
- Inhibition (Staphylococcus aureus): 9.4%
- Inhibition (Escherichia coli): -2.88%

Compound: COc1cccc(CNC(=O)CCc2nnc3ccc(-c4ccc(C)cc4)nn23)c1
- Inhibition (Staphylococcus aureus): 16.4%
- Inhibition (Escherichia coli): -0.37%

Compound: O=C(NCc1ccccc1)c1ccc2nn(CC(=O)N3CCN(c4ccccc4)CC3)c(=O)n2c1
- Inhibition (Staphylococcus aureus): 4.31%
- Inhibition (Escherichia coli): -4.36%

Compound: COc1ccc(CN(c2ccc(OC)cc2)S(=O)(=O)c2ccc3nnc(C)n3c2)cc1
- Inhibition (Staphylococcus aureus): 4.23%
- Inhibition (Escherichia coli): -1.31%

Compound: Cc1ccccc1Cn1nc2ccc(-c3ccccc3)nn2c1=O
- Inhibition (Staphylococcus aureus): 10.41%
- Inhibition (Escherichia coli): 1.97%
